# Data published in PubChem BioAssay (EPA / NIEHS).
# Active and inactive are the calls of the source. How the source made its calls: active means hit-call score of the fitted dose curve at least 0.9, where 1 is the maximum; inactive means score below 0.9.
# Target: Transcription factor E2F1 (Homo sapiens) (UniProt Q01094)
# Test: ATG_E2F_CIS: Attagene CIS-FACTORIAL HepG2 Assay for human E2F Transcription Factor 1 (AID 2282935)
# Conditions: HepG2 Attagene cis-reporter, E2F reporter RNA transcripts; actives raise or lower the signal
# Method: ATG_CIS is a cell-based, multiplexed-readout assay that uses HepG2, a human liver cell line, with measurements taken at 24 hours after chemical dosing in a 24-well plate.ATG_E2F_CIS is one of 52 assay component(s) measured or calculated from the ATG_CIS assay. It is designed to make measurements of mRNA induction, a form of inducible reporter, as detected with fluorescence intensity signals by Reverse transcription polymerase chain reaction (RT-PCR) and Capillary electrophoresis technology.Data from the assay component ATG_E2F_CIS was analyzed into 1 assay endpoint. This assay endpoint, ATG_E2F_CIS, was analyzed with bidirectional fitting relative to DMSO as the negative control and baseline of activity. Using a type of inducible reporter, measures of mRNA for gain or loss-of-signal activity can be used to understand the reporter gene at the transcription factor-level as they relate to the gene E2F1. Furthermore, this assay endpoint can be referred to as a primary readout, because this assay has produced multiple assay endpoints where this one serves a reporter gene function. To generalize the intended target to other relatable targets, this assay endpoint is annotated to the dna binding intended target family, where the subfamily is E2F transcription factor.
# Human liver HepG2 cells are transiently transfected with multiple reporter transcription units (MRTUs) in 6-well plates using FuGene 6 reagent (Roche; 3 ml FuGene/1 mg DNA). The MRTU constructs are regulated by a cis-regulating element (promoter). […] A major difference between the CIS and TRANS system is that in CIS activities of endogenous TFs are measured, whereas the TRANS assay evaluates changes in activities of exogenous, chimeric NR-Gal4 proteins. […] At the end of 24 hour incubation, total RNA was isolated using TriZol reagent (Invitrogen). The isolated RNA is then reverse-transcribed using oligo(dT) primer and Mo-MLV reverse transcriptase (Invitrogen) with DNAse I (Ambion) treatment for 30 min. The one-tenth of the produced cDNA was amplified by PCR using Taq DNA polymerase (Invitrogen) and two reporter sequence-specific primers. The PCR products were fluorescently labeled by primer extension with 6-arboxyfluorescein (6-FAM) 5'-labeled reporter sequence-specific primer (2 min at 95 C, 20 s at 68 C and 10 min at 72 C) and these products were digested with 5U of HpaI (New England Biolabs) for 2h at 37 C. The fragments were purified using Qiaquick PCR columns (Qiagen), analyzed on an ABI 3130xL genetic analyzer (Applied Biosystems) with peak positions identified by using a set of X-rhodamine (ROX)-labeled MapMarker1000 molecular weight standards (BioVentures). The raw capillary electrophoresis data was processed using Attagraph software (Attagene).
# Chain of Transcription factor E2F1 (Homo sapiens) (Q01094 whole entry, looked up): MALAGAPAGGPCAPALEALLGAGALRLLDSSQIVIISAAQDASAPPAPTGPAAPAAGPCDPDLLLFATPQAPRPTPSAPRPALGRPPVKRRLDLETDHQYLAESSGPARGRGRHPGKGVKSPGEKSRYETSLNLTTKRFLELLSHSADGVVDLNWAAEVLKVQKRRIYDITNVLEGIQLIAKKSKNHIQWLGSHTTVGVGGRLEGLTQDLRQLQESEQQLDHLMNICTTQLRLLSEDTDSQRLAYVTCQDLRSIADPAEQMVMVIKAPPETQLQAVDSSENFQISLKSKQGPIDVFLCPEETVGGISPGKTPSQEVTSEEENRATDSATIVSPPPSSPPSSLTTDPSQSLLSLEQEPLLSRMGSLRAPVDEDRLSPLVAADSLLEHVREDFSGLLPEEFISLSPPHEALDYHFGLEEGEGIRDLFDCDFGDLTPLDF
row,Structure (SMILES),outcome
1,O=C1NC2NC(=O)NC2N1 (stereo not given),inactive
2,O=C(O)c1ccc(O)cc1,inactive
3,CN(C)CCOC(C)(c1ccccc1)c1ccccn1 (stereo not given),inactive
4,CC1CC(O)CC(C)(C)C1 (stereo not given),inactive
5,O=c1[nH]c(=O)c2cn[nH]c2[nH]1,inactive
6,O=Cc1ccccc1S(=O)(=O)O,inactive
7,CCCCC(CC)COC(C)=O (stereo not given),inactive
8,CCC1(c2ccccc2)C(=O)NCNC1=O,inactive
9,CS(C)=O,inactive
10,CCCCC(CC)C(=O)OC(C)C (stereo not given),inactive
11,O=C1OC2(c3ccccc31)c1ccc(O)c(Br)c1Oc1c2ccc(O)c1Br,inactive
12,CC(C=O)Cc1ccc(C(C)(C)C)cc1 (stereo not given),inactive
13,CCc1cc(Cc2cc(CC)cc(C(C)(C)C)c2O)c(O)c(C(C)(C)C)c1,inactive
14,O=C(Nc1ccc2c(O)c(N=Nc3ccc(N=Nc4ccc(S(=O)(=O)O)cc4)cc3)c(S(=O)(=O)O)cc2c1)c1ccccc1,inactive
15,CCNCCO,inactive
16,CCCCC1CCC(O)CC1 (stereo not given),inactive
17,CC(Oc1cc(Cl)ccc1Cl)C(=O)O (stereo not given),inactive
18,CCCCCCCCCC(=O)OC,inactive
19,CCN(CCC#N)c1ccc(N=Nc2ccc([N+](=O)[O-])cc2)cc1,inactive
20,Cc1ncc([N+](=O)[O-])n1CCO,inactive

row,Structure (SMILES),outcome
1,Cc1ccc(OC(=O)c2ccccc2O)cc1,inactive
2,O=C(O)CCCCCCCCC(=O)O,inactive
3,COc1cc(C(C)C)ccc1C,inactive
4,OCCc1ccccc1,inactive
5,OCCOCCN1CCN(C2=Nc3ccccc3Sc3ccccc32)CC1,inactive
6,CC/C=C\CC/C=C/CO,inactive
7,CCOC(=O)C(C#N)=C(c1ccccc1)c1ccccc1,inactive
8,Cc1c(C2(c3cc(Br)c(O)c(Br)c3C)OS(=O)(=O)c3ccccc32)cc(Br)c(O)c1Br,inactive
9,CCN(CC)C(=O)N(CC)CC,inactive
10,CC(=O)Nc1ccc(C(=O)CCl)cc1,inactive
11,CCCCCCCC(=O)OCCCCCC,inactive
12,COc1ccc(COC(C)=O)cc1,inactive
13,Nc1ccc(Cl)c([N+](=O)[O-])c1,inactive
14,CCOC(=O)CC(C)O (stereo not given),inactive
15,C[N+](C)(C)CCCCCC[N+](C)(C)C,inactive
16,C=CCCC(=O)/C=C/C1C(C)=CCCC1(C)C (stereo not given),inactive
17,CS(=O)(=O)c1ccc(C2=C(c3ccccc3)C(=O)OC2)cc1,inactive
18,CCCC(=O)C(CC)Sc1ccoc1C (stereo not given),inactive
19,Oc1ccc2cc(SSc3ccc4cc(O)ccc4c3)ccc2c1,inactive
20,NC1CCCCC1N (stereo not given),inactive
